Article PMC5700166

target: GST-Hu-p50 (Homo sapiens, UniProt P19838 7-356); experiment: protein-binding microarray (PBM); PBM: ~300 nM protein, 6 mM HEPES pH 7.8, 80 mM KCl, 0.5 mM EDTA, 0.5 mM EGTA, 6% glycerol, 35 ng/ul poly-dIdC, 1% milk, 1 h, room temperature; Ap Aiptasia and Nv Nematostella (sea anemones) / Co Capsaspora / Aq Amphimedon (sponge) / Dm Drosophila / Hu human; RHD is the Rel homology domain; high values mean tight binding; conditions: dsDNA, one strand shown
Sequence (P19838 7-356): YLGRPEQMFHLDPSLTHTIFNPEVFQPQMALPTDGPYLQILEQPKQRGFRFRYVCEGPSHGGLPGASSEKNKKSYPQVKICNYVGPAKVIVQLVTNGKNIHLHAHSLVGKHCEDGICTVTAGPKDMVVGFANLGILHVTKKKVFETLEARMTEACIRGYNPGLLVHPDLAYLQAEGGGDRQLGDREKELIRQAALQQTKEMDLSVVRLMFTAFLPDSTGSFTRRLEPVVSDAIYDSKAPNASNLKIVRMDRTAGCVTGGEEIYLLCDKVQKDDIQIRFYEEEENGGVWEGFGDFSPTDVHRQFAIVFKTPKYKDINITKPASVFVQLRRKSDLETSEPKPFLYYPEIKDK

Row | Sequence | binding signal [z-score]
1 | CCGATTAACATCAGGGAAAAACCTGATGTTAATCGGGTCTTGATTCGCTTGACGCTGCTG | 4.95
2 | CCGATTAACATCAGGGGTTACACTGATGTTAATCGGGTCTTGATTCGCTTGACGCTGCTG | 1.37
3 | CCGATTAACATCATACAAGGGAGTGATGTTAATCGGGTCTTGATTCGCTTGACGCTGCTG | 1.09
4 | CCGATTAACATCAACGTTTCCCCTGATGTTAATCGGGTCTTGATTCGCTTGACGCTGCTG | 5.04
5 | CCGATTAACATCAGGAAATTTCATGATGTTAATCGGGTCTTGATTCGCTTGACGCTGCTG | 1.06
6 | CCGATTAACATCACGGACACCCCTGATGTTAATCGGGTCTTGATTCGCTTGACGCTGCTG | 1.06
7 | CCGATTAACATCAGGAAACACCATGATGTTAATCGGGTCTTGATTCGCTTGACGCTGCTG | 1.95
8 | CCGATTAACATCAGGGCAAACCCTGATGTTAATCGGGTCTTGATTCGCTTGACGCTGCTG | 1.57
9 | CCGATTAACATCAGGGGAACATATGATGTTAATCGGGTCTTGATTCGCTTGACGCTGCTG | 4.06
10 | CCGATTAACATCAGGAAACACCCTGATGTTAATCGGGTCTTGATTCGCTTGACGCTGCTG | 3.48
11 | CCGATTAACATCAGGGAAAAAAATGATGTTAATCGGGTCTTGATTCGCTTGACGCTGCTG | 4.58
12 | CCGATTAACATCAAAGATTTCCCTGATGTTAATCGGGTCTTGATTCGCTTGACGCTGCTG | 4.86
13 | CCGATTAACATCACGGCAATCCCTGATGTTAATCGGGTCTTGATTCGCTTGACGCTGCTG | 1.12
14 | CCGATTAACATCACAATAACGGGTGATGTTAATCGGGTCTTGATTCGCTTGACGCTGCTG | 1.74
15 | CCGATTAACATCAGGGAAGGACCTGATGTTAATCGGGTCTTGATTCGCTTGACGCTGCTG | 1.18
16 | CCGATTAACATCAAAAATTCCATTGATGTTAATCGGGTCTTGATTCGCTTGACGCTGCTG | 1.07
17 | CCGATTAACATCACCCTTGGGAATGATGTTAATCGGGTCTTGATTCGCTTGACGCTGCTG | 1.55
18 | CCGATTAACATCACATTTCCCCATGATGTTAATCGGGTCTTGATTCGCTTGACGCTGCTG | 5.25
19 | CCGATTAACATCAGGGGATACCCTGATGTTAATCGGGTCTTGATTCGCTTGACGCTGCTG | 5.1

Row | Sequence | binding signal [z-score]
20 | CCGATTAACATCACTTTTTTCCCTGATGTTAATCGGGTCTTGATTCGCTTGACGCTGCTG | 3.53
21 | CCGATTAACATCACCCACCGATTTGATGTTAATCGGGTCTTGATTCGCTTGACGCTGCTG | 1.08
22 | CCGATTAACATCAATTTTTGCCCTGATGTTAATCGGGTCTTGATTCGCTTGACGCTGCTG | 1.07
23 | CCGATTAACATCAAGAAATTCCTTGATGTTAATCGGGTCTTGATTCGCTTGACGCTGCTG | 1.18
24 | CCGATTAACATCAAAAATTCCCATGATGTTAATCGGGTCTTGATTCGCTTGACGCTGCTG | 5.24
25 | CCGATTAACATCAGCATTTTCCCTGATGTTAATCGGGTCTTGATTCGCTTGACGCTGCTG | 3.25
26 | CCGATTAACATCAGTGATTAAGGTGATGTTAATCGGGTCTTGATTCGCTTGACGCTGCTG | 1.25
27 | CCGATTAACATCAGGATATACCCTGATGTTAATCGGGTCTTGATTCGCTTGACGCTGCTG | 1.53
28 | CCGATTAACATCACAATTTTCCCTGATGTTAATCGGGTCTTGATTCGCTTGACGCTGCTG | 4.58
29 | CCGATTAACATCAGGGGAAGCACTGATGTTAATCGGGTCTTGATTCGCTTGACGCTGCTG | 5.16
30 | CCGATTAACATCACCAAATTTCCTGATGTTAATCGGGTCTTGATTCGCTTGACGCTGCTG | 1.31
31 | CCGATTAACATCAGAAAATTTCCTGATGTTAATCGGGTCTTGATTCGCTTGACGCTGCTG | 1.69
32 | CCGATTAACATCAAAATTTTCCTTGATGTTAATCGGGTCTTGATTCGCTTGACGCTGCTG | 1.03
33 | CCGATTAACATCACATCTTCCCCTGATGTTAATCGGGTCTTGATTCGCTTGACGCTGCTG | 4.51
34 | CCGATTAACATCAGGCGTTTCCCTGATGTTAATCGGGTCTTGATTCGCTTGACGCTGCTG | 1.83
35 | CCGATTAACATCAGGGGAATGGATGATGTTAATCGGGTCTTGATTCGCTTGACGCTGCTG | 4.59
36 | CCGATTAACATCAGGGAAACTACTGATGTTAATCGGGTCTTGATTCGCTTGACGCTGCTG | 3.85
37 | CCGATTAACATCAATAAATTTCCTGATGTTAATCGGGTCTTGATTCGCTTGACGCTGCTG | 1.15
